Results filed as inconclusive are left out. Activity calls are given as the source filed them. The call rests on the fitted dose curve; in most records, active means well fitted cell-killing curve with a large enough effect; inconclusive means small, poorly fitted or top-dose-only effect, or effect the other way; inactive means no such curve, though single readings can be large or run the other way.
Potency means the concentration at half of the fitted maximal effect.

This test in a line: Viability qHTS for spleen associated tyrosine kinase inhibitor (SYKi) drug resistant MV4-11 cells (AID 1963824). Further: nearly all actives have a fitted effect of over 35% in size. The conditions noted are these: SYKi-resistant MV4-11 viability, CellTiter-Glo, 72 h; series mostly up to 45 µM. In outline: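 SYK inhibitor-resistant MV4-11 AML cells, 500 per well, added to predispensed compounds and incubated 72 hr at 37 C, 5% CO2. Viability measured by CellTiter-Glo luminescence after 10 min at room temperature.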
For orientation: qHTS replaces the single test concentration by a dilution series.
Consider `Nc1nc(N)c2nc(-c3cccc(O)c3)cnc2n1`, for which the Potency is 2.06 µM (active). In the case of `Cn1ncnc1[C@@H]1c2n[nH]c(=O)c3cc(F)cc(c23)N[C@H]1c1ccc(F)cc1`, the Potency entry is “inactive”. Regarding `Clc1ccc(Cn2c(Cc3ccccc3)nc3ccccc32)cc1`, the Potency is 16.4 µM (active). Take `COC1C=C(C)C(O)(CO)C2(C)CCCC(C)(C)C12` (stereo not drawn): the Potency result was “inactive”. Still for that read-out and setting: then `O=C1NC(=NCc2cccs2)S/C1=C/c1ccc2ncccc2c1`, with 1.84 µM (active); and `C[C@@H](NC(=O)[C@H](O)c1cc(F)cc(F)c1)C(=O)N[C@@H]1C(=O)N(C)c2ccccc2-c2ccccc21`, with 18.4 µM (active); and `CSCC[C@H](NC(=O)[C@H](CO)NC(=O)[C@H](CCC(=O)O)NC(C)=O)C(=O)N[C@H](C=O)CC(=O)O`, with 1.5 µM (active). On to `CC1CC(=O)C2=C(O1)OC1(C)CCC3C(C)(C)C4OC4C(=O)C3(C)C1C2` (stereo not drawn), for which the Potency result was “inactive”.

Take `C=C[C@](C)(CC/C=C(\C)C(=O)O)O[C@@H]1OC[C@H](O)[C@H](O)[C@H]1O`: the Potency entry is “inactive”. On the same count and under the same terms, then `CC(C)(C)c1ccc(CN2CCN(C(c3ccccc3)c3ccc(Cl)cc3)CC2)cc1` (stereo not drawn), with 23.1 µM (active).

On to `C=C1CC[C@]2(C(=O)O[C@@H]3O[C@H](CO)[C@@H](O)[C@H](O)[C@H]3O)CC[C@]3(C)C(=CCC4[C@@]5(C)C[C@H](O)[C@@H](O[C@@H]6O[C@H](C(=O)O)[C@@H](O)[C@H](O)[C@H]6O)[C@](C)(C=O)C5CC[C@]43C)C2C1` (stereo partly drawn), for which the viability, % of control was 87.9% [at 9.25 µM] (inactive). Turning to `CC(=O)O[C@H]1C(=O)[C@@]2(C)[C@H]([C@H](OC(=O)c3ccccc3)[C@]3(O)C[C@H](OC(=O)[C@H](O)[C@@H](NC(=O)c4ccccc4)c4ccccc4)C(C)=C1C3(C)C)[C@]1(OC(C)=O)CO[C@@H]1C[C@@H]2O`, the Potency was 0.0044 µM (active).

As for `C=C(C(=O)O)[C@H]1C[C@]2(C)[C@@H](O)CC[C@]23O[C@H]1C[C@@H]3C`, the Potency result is “inactive”. The same measure, in the same setting: then `O=C1CCCC2=C1C(c1ccncc1Br)N=C(Nc1nc3ccccc3o1)N2` (stereo not drawn), with 18.4 µM (active); and `O=C(CCO[C@@H]1O[C@H](CO)[C@@H](O)[C@H](O)[C@H]1O)c1ccc(O)cc1`, with “inactive”.

`C=C1C[C@@H]2CC[C@@]34C[C@H]5O[C@H]6[C@@H](O3)[C@H]3O[C@H](CC[C@@H]3O[C@H]6[C@H]5O4)CC(=O)C[C@@H]3[C@@H](OC)[C@@H](C[C@H](O)CN)O[C@H]3C[C@H]3O[C@@H](CC[C@@H]1O2)C[C@@H](C)C3=C`: the Potency was 0.0005 µM (active). As for `[2H]C([2H])([2H])C(OC(=O)[C@H](C)N[P@](=O)(OC[C@H]1O[C@@H](n2ccc(=O)[nH]c2=O)[C@](C)(F)[C@@H]1O)Oc1ccccc1)C([2H])([2H])[2H]`, the Potency is 9.2 µM (active). Turning to `C=C1CCN([C@H](C)[C@](O)(Cn2cncn2)c2ccc(F)cc2F)CC1`, the Potency was 14.6 µM (active). Take `COC(=O)/C=C/C=C/C(=O)OC1C=C2COC(=O)C2(O)C2(C)CCCC(C)(C)C12` (stereo not drawn): the Potency was 8.93 µM (active).

With `CN(C)CCCCC(=O)Nc1ccc(NC(=S)NC(=O)c2ccc(C(C)(C)C)cc2)cc1`, the Potency is 1.46 µM (active).

In the case of `CC(=O)O[C@@H]1C=C2[C@H](CC[C@@]3(C)[C@@]2(O)CC[C@H]2Cc4c([nH]c5ccccc45)[C@@]23C)O[C@@H]1C(C)(C)O`, the Potency was 8.93 µM (active). On the same count and under the same terms, as for `C/C=C/C=C/C=C/C(=O)O[C@@H]1C=C(CO)C(O)(C(=O)OC)[C@@]2(C)CCCC(C)(C)C12` (stereo partly drawn), the figure is 10 µM (active); as for `CC1OC2OC(=O)C3(C)CC4C5(CO5)C5=CC(=O)OC(C)(C)C5=CC(=O)C4(C)C(C1=O)C23` (stereo not drawn), 5.02 µM (active); as for `COC(=O)[C@@H](NC(=O)[C@H](CC(C)C)NC(=O)N(Cc1ccccc1)C[C@@H](O)[C@H](Cc1ccccc1)NC(=O)OC(C)(C)C)C(C)C`, 3.35 µM (active). Still for that read-out and setting: as for `CC1(CO)CCCC2(C)C3COC(=O)C3=CC(O)C12` (stereo not drawn), the entry is “inactive”; as for `CC1(C)CC[C@]2(C(=O)O)CC[C@]3(C)C(=CCC4[C@@]5(C)C(=O)C[C@H](O)[C@@](C)(CO)C5CC[C@]43C)[C@@H]2C1` (stereo partly drawn), “inactive”. With `CC1(C)C[C@H]2C3=CCC4[C@@]5(C)CC[C@H](O[C@H]6O[C@H](C(=O)O)[C@@H](O)[C@H](O)[C@H]6O[C@H]6O[C@H](CO)[C@@H](O)[C@H](O)[C@H]6O[C@@H]6O[C@H](CO)[C@@H](O)[C@H](O)[C@H]6O)[C@](C)(CO)C5CC[C@@]4(C)[C@]3(C)CC[C@@]2(C)[C@H](O[C@@H]2OC[C@H](O)[C@H](OC3O[C@H](CO)[C@@H](O)[C@H](O)[C@H]3O)[C@H]2O)[C@@H]1O` (stereo partly drawn), the viability, % of control is 93.8% [at 9.25 µM] (inactive). Turning to `COc1ccc2c(c1O)OC(C)(C)c1c-2ccc2c1C(=O)N(c1ccc(C(=O)c3ccccc3)cc1)C2=O`, the Potency entry is “inactive”.

Values taken from PubChem BioAssay (NCATS).
